# Assay outcomes deposited in PubChem by National Center for Advancing Translational Sciences (NCATS).
# Hits are enriched below; roughly 2.4% of the tested compounds scored in any of these assays.
# D2 ag-1 – HTS Assay for Allosteric Agonists of the Human D2 Dopamine Receptor: Primary Screen for Agonists. actives 0.53% (n = 340,000). HEK293 T-REx D2 cells, calcium flux agonist mode. activation, % at 2 µM;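 active means activation over 3 SD above normal in the single-dose calcium agonist read, cut at about 30% in these data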; further: 0% is about no effect
# Target sequence (P14416 whole entry, looked up): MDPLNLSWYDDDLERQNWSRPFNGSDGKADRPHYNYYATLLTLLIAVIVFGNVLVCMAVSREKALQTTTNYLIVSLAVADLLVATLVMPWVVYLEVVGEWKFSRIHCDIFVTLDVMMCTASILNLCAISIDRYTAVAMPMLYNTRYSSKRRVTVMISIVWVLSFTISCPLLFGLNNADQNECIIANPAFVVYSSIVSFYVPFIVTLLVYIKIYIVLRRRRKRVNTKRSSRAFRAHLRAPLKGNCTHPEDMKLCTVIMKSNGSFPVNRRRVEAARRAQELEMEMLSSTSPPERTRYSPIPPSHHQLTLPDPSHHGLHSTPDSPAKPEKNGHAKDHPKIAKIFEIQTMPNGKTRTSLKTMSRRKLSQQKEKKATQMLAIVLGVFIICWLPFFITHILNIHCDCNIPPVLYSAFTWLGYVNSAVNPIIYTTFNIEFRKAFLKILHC
#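 Agonism scored from kinetic calcium signal (1 read/sec, 180 s) following compound pin transfer, after a 10 s baseline. Cells: HEK293 Trex line expressing inducible D2 receptor coupled to calcium, dye-loaded after overnight culture at 30 C.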
# D2 antag – HTS Assay for Allosteric Antagonists of the Human D2 Dopamine Receptor: Primary Screen for Antagonists; HEK293 TREx D2 cells, calcium flux, dopamine EC80; inhibition, % at 10 µM; actives 2% (n = 340,000); AID 485344, 2010; in the data active means inhibition above about 30%; inactive means below that, where a call was filed; further: 0% is about no effect
#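 HEK293 T-REx D2 cells, tet-induced, calcium dye no-wash. Cpd pintool add, 180 s kinetic, then EC80 DA, 180 s kinetic. Ca flux read.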
# D2 ag-2 – Beta-Arrestin HTS for Positive Allosteric Modulators of the Human D2 Dopamine Receptor: Agonists; D(2) dopamine receptor (Homo sapiens), P14416; DiscoveRx PathHunter D2 beta-arrestin, luminescence, 90 min; 100% = 57 uM dopamine signal; activation, % (test concentration not listed); actives 0.084% (n = 360,000); AID 624465, 2012; in the data active means activation above about 40%
#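 DiscoveRx PathHunter D2 beta-arrestin cells (2,100/well) attached overnight, then compound-stimulated 90 min at 37 C in HBSS/10 mM HEPES/0.1% Tween-20 buffer; beta-galactosidase complementation read by luminescence after 1 h at ambient temperature. Dopamine 57 uM final (EC100) as control.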
# D2 PAM-1 – Beta-Arrestin HTS for Positive Allosteric Modulators of the Human D2 Dopamine Receptor: Potentiators; D(2) dopamine receptor (Homo sapiens), P14416; DiscoveRx D2 beta-arrestin cells, luminescence, 90 min; 100% = 57 uM dopamine signal; potentiation, % (concentration not given with the values); actives 0.23% (n = 360,000); in the data active means potentiation above about 50%
#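 PathHunter beta-arrestin assay in DiscoveRx D2 cells. Compounds were added with an EC20 of dopamine (50 nM final) for 90 min at 37 deg C. Luminescence was read 1 h after detection reagent, with 57 uM dopamine as the EC100 control.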
# D2 PAM-2 – HTS Assay for Positive Allosteric Modulators of the Human D2 Dopamine Receptor: Primary Screen for Potentiators; HEK293 T-REx D2, calcium flux, EC20 dopamine potentiation; actives 0.34% (n = 340,000); potentiation, % at 10 µM;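 active means potentiation over 3 SD above the plate norm, cut at about 30% in these data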; further: 0% is about no effect
#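 Tetracycline-induced HEK293 T-REx cells force-coupled to calcium signalling expressed D2; compounds were pin-added after a 10 s baseline, read kinetically 180 s, then an EC20 dopamine challenge followed with a further 180 s calcium read.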
# Active calls of the source: *; ? = inconclusive; nt = no result shown; ! = a repeat was not active.
SMILES,D2 ag-1,D2 antag,D2 ag-2,D2 PAM-1,D2 PAM-2
Cc1ccc(N=c2c([N+](=O)[O-])nn(-c3ccccc3)n2O)c(C)c1,1,7,10,55*,10
NC(=O)C1(N2CCCCC2)CCN(c2ccc3nnc(-c4ccccc4)n3n2)CC1,0,-13,?,-4,32*
N/C(=N\OC(=O)c1ccc(Cl)cc1Cl)c1cccnc1,1,10,50*,9,6
N/C(=N\OC(=O)c1ccc(Cl)c(Cl)c1)c1ccccn1,0,-1,11,82*,-4
CCc1noc(C)c1C(=O)NNC(=O)c1ccccc1,0,-11,-3,0,-8
Cc1ccccc1C(=O)Nc1nnc([C@@H]2C[C@H](O)[C@@H](CO)O2)s1,nt,nt,-7,-6,nt
O=C(N/C=C/n1cnc2cc(C(F)(F)F)ccc21)c1ccc(F)cc1,nt,nt,-1,-7,nt
O=C(CCCC(=O)OCC(=O)c1ccc(F)cc1)Nc1cc(C(F)(F)F)ccc1Cl,1,47*,-4,0,-20
Cc1ccc([C@H]2C[C@@H](O)[C@H](n3cc(-c4ccc(F)cc4)nn3)CN2C(=O)C2CCCCC2)cc1,nt,nt,-8,-1,nt
CS(=O)(=O)N(CC(=O)Nc1cccc([N+](=O)[O-])c1)c1ccccc1,-1,-25,-6,-7,1
CCN(CC)C(=O)CSc1nc(O)c(Cc2ccc(OC)cc2)c(=O)[nH]1,0,-25,-5,-4,15
OC(CN1CCN(c2cccc(Cl)c2)CC1)c1ccccc1 (stereo not drawn),10,53*,3,-28,-13
COc1cc2c(cc1OC)CN(C(=O)CN1C(=O)c3ccc([N+](=O)[O-])cc3C1=O)CC2,0,0,6,60*,0
COC(=O)CCC(=O)OC1(C)C(=O)C2=CN(C(CO)CO)C(c3ccc(OC)cc3)=CC2=C(Br)C1=O (stereo not drawn),3,30*,nt,nt,-10
COc1ccc(C(=O)O/N=C(\N)Cc2ccc(Cl)cc2)cc1OC,0,13,13,164*,-5
COc1ccc(-n2c(CN3CCN(c4ccccc4)CC3)nc3ccc([N+](=O)[O-])cc3c2=O)c(OC)c1,18,13,7,-13,3
O=C(O)c1ccc(NC(=O)C2C3CCC(C3)C2C(=O)O)cc1 (stereo not drawn),0,-8,-2,4,1
O=C(c1ccc2c(=O)n3c(nc2c1)CCCCC3)N1CCN(c2ccc(F)cc2)CC1,0,0,-1,2,3
C=CCN1C(=O)N/C(=C/c2ccc(C)o2)C1=O,39*,-3,-11,-21,-15
COc1ccc(S(=O)(=O)N(CC(=O)Nc2cccc(C)c2)c2ccc(C)cc2)cc1OC,0,nt,nt,nt,11
Cc1ccc(CN2CC(C(=O)O)CC2=O)cc1 (stereo not drawn),1,14,-1,-6,30*
O=C(NCCCNC(=O)c1c(F)cccc1F)c1c(F)cccc1F,0,-3,-1,-8,4
Cn1nnc(NC(=S)NC(=O)c2cc(Cl)ccc2Cl)n1,-2,31*,-11,-44,-5
CCc1cccc(NC(=O)CCS(=O)(=O)c2cc3c4c(c2)CCN4C(=O)CC3)c1,0,nt,nt,nt,0
COc1cc([C@@H]2OC[C@@H]3[C@H]2CO[C@@H]3c2ccc3c(c2)OCO3)ccc1O,nt,nt,0,-5,nt
COc1ccc(Cl)cc1NC(=O)CN(C)C(=O)Cc1ccc2c(c1)CCC2,-1,-31,-6,-36,-10
COC(=O)c1ccn(CSc2cc(Cl)ccc2Cl)n1,1,42*,3,-2,-1
Clc1ccc2c(c1)C(N1CCNCC1)=Nc1ccccc1O2,-3,76*,-4,-11,-33
COc1ccc(CCNC(=O)c2cc3c(=O)n4cccc(C)c4nc3n2C)cc1,1,nt,nt,nt,-5
